The record followed here is PubChem BioAssay (EPA / NIEHS).

Inconclusive results are not listed. The source made the active and inactive calls. How the source made its calls: active means hit-call score of the fitted dose curve at least 0.9, where 1 is the maximum; inconclusive means response in the unintended direction; inactive means score below 0.9.

Read-out in this assay: xenobiotic metabolism (CYP2C9), CYP2C9 (gene 1559)
As to the kind of experiment: CLD_CYP2C9_6hr: CellzDirect (CLD) Gene Expression Assay for xenobiotic metabolism (CYP2C9) at 6 hours (AID 2283664). The method, then: CLD_6hr is a cell-based, multiplexed-readout assay that uses hepatocyte, a human liver primary cell, with measurements taken at 6 hours after chemical dosing in a 96-well plate.CLD_CYP2C9_6hr is one of 16 assay component(s) measured or calculated from the CLD_6hr assay. It is designed to make measurements of mRNA induction, a form of inducible reporter, as detected with chemiluminescence signals by Quantitative Nuclease Protection Assay (qNPA) technology.Data from the assay component CLD_CYP2C9_6hr was analyzed at the endpoint, CLD_CYP2C9_6hr, in the positive analysis fitting direction relative to DMSO as the negative control and baseline of activity. Using a type of inducible reporter, gain-of-signal activity can be used to understand changes in the reporter gene as they relate to the gene CYP2C9. Furthermore, this assay endpoint can be referred to as a primary readout. To generalize the intended target to other relatable targets, this assay endpoint is annotated to the cyp intended target family, where subfamily is xenobiotic metabolism.
Human hepatocyte cultures were treated daily for two consecutive days with fresh dosing solutions containing appropriate concentrations of the 320 ToxCast chemicals (chemical identities were blinded to CellzDirect and other ToxCast collaborators), vehicle control (0.2% DMSO), and positive control inducers as summarized in Table 1. Due to the large number of treatment groups and chemicals examined, the ToxCast chemicals were divided into two groups (spanning two independent cultures of hepatocytes from separate donor preparations (Hu778: ToxCast plates 1 and 2; Hu776: ToxCast plates 3 and 4). Each preparation of human hepatocyte cultures was treated with respective vehicle control, medium only control, set of six positive controls/reference chemicals for the five hepatic receptor pathways, and a subset of eight of the ToxCast chemicals (indoxacarb, pyrithiobac-sodium, norflurazon, cyhalofop-butyl, methomyl, thiram, acetochlor, and propiconazole). These replicate data, coupled with internal replicates designed within the blinded ToxCast chemical library, provided additional data to evaluate interindividual differences between hepatocyte preparations and their potential impact on chemical profiles.Cell morphology and integrity were evaluated using phase-contrast microscopy as an indicator of hepatocyte cell health (Tyson & Green, 1987). Cultures for each treatment group (i.e., media, vehicle [0.2% DMSO], positive control inducers [multiple concentrations], and the ToxCast chemicals [multiple concentrations]) were observed and cell morphology was assessed relative to vehicle control cultures at each harvest time point (0, 6, 24, or 48 h). […] Images were evaluated at the conclusion of the study to assess changes in cell integrity and account for the effects of chemical exposure on uncharacteristic changes in concentration-dependent gene expression profiles. The results from these determinations of apparent cytotoxicity were annotated (yes/no) alongside the corresponding qNPA data for reference.At the conclusion of each treatment period, hepatocyte cultures (96-well) were washed with 1 volume of HBSS, lysed by addition of 25 ul ArrayPlate lysis buffer (HTG, Tucson, AZ), and 70 ul/well of Denaturation Oil, denatured by incubation at 95C for 10 min, and frozen at approximately -70C until analysis by nuclease protection assay (qNPA) (Roberts et al., 2007). For qNPA analysis, cell lysates were thawed at 50C for approximately 30 min, qNPA probes were added, and samples were incubated at 95C for 10 min to begin the detection process by denaturing the target RNA, dissociating the duplexes and secondary structure hybridization. At the conclusion of the hybridization period, S1 nuclease reagent was added to each sample to digest all nonprotected nucleotides at 50C for 60-90 min. […]
On to `CCCOC(=O)NCCCN(C)C`, for which the call was inactive.

With `COc1nc(C)nc(NC(=O)NS(=O)(=O)c2ccccc2OCCCl)n1`, the call was inactive.

Consider `N#CSCSc1nc2ccccc2s1`, for which the concentration at half-maximal activity (AC50) (in general, the concentration at which the activity in the assay is half-maximal) is 36.1 µM (active).

As to `CCCN(CCC)C(=O)SCC`, the compound was classed as inactive.

As for `CCOC(=O)COc1cc(-n2ncc(C(F)(F)F)c(C)c2=O)c(F)cc1Cl`, the compound was called inactive.

On to `CC(C)(C)[C@@H](O)[C@@H](Cc1ccc(Cl)cc1)n1cncn1`, for which the call was inactive.

Regarding `COC(=O)CSc1cc(N=c2sc(=O)n3n2CCCC3)c(F)cc1Cl`, the outcome was inactive.

Turning to `CCCCC(CC)CN1C(=O)C2C3C=CC(C3)C2C1=O` (stereo not drawn), the call was inactive.

In the case of `CC(C)(c1ccc(O)cc1)c1ccc(O)cc1`, the call was inactive.

Turning to `CCCCOC(=O)[C@@H](C)Oc1ccc(Oc2ccc(C(F)(F)F)cn2)cc1`, the compound was classed as inactive.

With `CC1(C)C(C=C(Cl)Cl)C1C(=O)OCc1cccc(Oc2ccccc2)c1` (stereo not drawn), the result was inactive.

Turning to `CCC(O)=C1C(=O)CC(C(=O)O)CC1=O` (stereo not drawn), the outcome was inactive.

In the case of `COC(=O)c1ccccc1S(=O)(=O)NC(=O)Nc1nc(OC(F)F)cc(OC(F)F)n1`, the result was inactive.

On to `COCCO`, for which the result was inactive.

For the compound `C#CCOC(=O)[C@@H](C)Oc1ccc(Oc2ncc(Cl)cc2F)cc1`, the result was inactive.

Regarding `CCOC(=O)C(C)Oc1ccc(Oc2cnc3cc(Cl)ccc3n2)cc1` (stereo not drawn), the result was inactive.

Turning to `S=C(S)NCCNC(=S)S.[Mn+2].[S-]C([S-])=NCCN=C([S-])[S-].[Zn+2]`, the result was inactive.

Regarding `CCCCCOC(=O)COc1cc(N2C(=O)C3=C(CCCC3)C2=O)c(F)cc1Cl`, the compound was called inactive.
